From ChEMBL document CHEMBL3988442, “University of Dundee, Small-Polar-MMV Screening Library” (2021)
About 440 (0.52%) of roughly 85,000 compounds showed an effect of 50% or more. The sample holds strong results, similar compounds and a random draw of the others, so the mix is not that of the screen.

Experiment: In vitro enzyme assay to detect hydrolysis of chlorophenol red-beta-D-[…] directly proportional to the number of Toxoplasma stably expressing beta-galactosidase
Type: functional, organism-based, Toxoplasma gondii
Design: scale not given: in the data most compounds retested in dose-response had high values

Structure (SMILES) | Percent Effect (50 µM) [%] | Percent Effect (10 µM) [%]
CCn1c(NCc2ccc(OC)cc2)nc2c(C)nn(C)c2c1=O |  | 69.56
COc1ccnc(N2CC[S+]([O-])CC2)n1 | -6.202 | 
CCc1nnc(Nc2cc(C)nc(C3CCN(c4cnccn4)C3)n2)s1 (stereo not drawn) |  | 9.302
CS(=O)(=O)N1CCOCC2(CCN(c3ccccn3)C2)C1.O=C(O)C(F)(F)F (stereo not drawn) |  | 93.48
Cc1ccc(-c2cc(CNc3ncnc4c3CCNCC4)no2)cc1 |  | 59.71
NCC(C(=O)N1CCC2(CCC2)C1)c1ccccc1 (stereo not drawn) | 20.55 | 
c1ccc(-c2cc[nH]n2)nc1 | -7.989 | 
Cc1nc(-c2ccc(F)cc2)cc(C2CCNCC2)n1 |  | 1.268
Cc1nc(CC(=O)N[C@H]2CC[C@H]2N)cs1 | 7.419 | 
NC1CCN(c2ccccc2F)CC1 | -9.36 | 
Cn1cncc1C(N)CO (stereo not drawn) | -9.765 | 
CCc1ccc(CN(CCCn2ccnc2)Cc2ccc(C)s2)o1.O=C(O)CC(O)(CC(=O)O)C(=O)O |  | 5.317
N#CCCNC(=O)CN1CCCC1 | 96.45 | 
O=C(CN1CC(c2nc(C3CC3)no2)C1)N1CCOCC1.O=C(O)C(=O)O |  | 76.44
COCC(=O)N[C@H]1CN(CCS(C)(=O)=O)C[C@@H]1C(C)C | -7.194 | 
O=C(c1cccc(N2CCNC2=O)c1)N1CCOCC1 | -16.74 | 
Cc1cc(CN(C)C(=O)C2CCCN2S(C)(=O)=O)no1 (stereo not drawn) | -2.48 | 
CC(C)c1cc(=O)[nH]c(C(C)(C)N)n1.Cl |  | 21.75
CC(NC(=O)c1ccc(Cl)cc1)c1nnc(SCC(N)=O)n1C (stereo not drawn) |  | 10.17
COCc1nnc(-c2ccc3c(c2)OCO3)o1 | 23.78 | 
Cc1nc(C2(NCc3c(C)nn(C)c3N3CCOCC3)CCC2)no1 |  | 56.3
NC(=O)c1ccccc1COC(=O)c1ccsc1 | 4.513 | 
OCc1cnc2c(F)cccc2c1 | -7.989 | 
CC(NC(=O)c1ccc(Br)cc1)C(=O)N1CCOCC1 (stereo not drawn) | -8.67 | 

Structure (SMILES) | Percent Effect (50 µM) [%] | Percent Effect (10 µM) [%]
Cc1ccc(C(=O)N2C[C@@H](CO)[C@H](N(C)C)C2)cc1 | 0.785 | 
NCC(O)c1ccncc1 (stereo not drawn) | 1.266 | 
Cc1cc(=O)n(CC(=O)Nc2ccc(Cl)cc2)nc1C |  | 3.812
CC1CCCCN1C(=O)NCCNC(=O)c1ccn[nH]1 (stereo not drawn) | -2.19 | 
O=C(c1ccc2c(c1)OCCCO2)N1CCCC(n2ccnc2)C1 (stereo not drawn) |  | -11.97
CC(c1ccccc1)n1c(SCC(=O)O)nnc1-c1ccccc1Cl (stereo not drawn) |  | -2.501
COCCn1cnnc1CNc1cc(C)nc2c(C)c(C)nn12 |  | -11.49
CCC1(CN)OCCc2ccccc21 (stereo not drawn) | 4.501 | 
Cc1c(NC(=O)c2cccc(Br)c2)c(C(=O)N(C)C)nn1C |  | 13.13
NCC(=O)N1CCCC(CCc2ccc(F)cc2)C1 (stereo not drawn) | 31.97 | 
CN(Cc1ccc2c(c1)OCCO2)Cc1nnnn1-c1ccccc1 |  | -19.55
CCn1nc(C)c(NC(=O)c2cc(NC(=O)C3CC3)n(C)n2)c1C |  | 0.1763
COc1ccc(NS(=O)(=O)c2cnc(NC(C)=O)s2)cc1 |  | 74.55
CC(C)C(=O)N1CCN(c2ncnc3cc4c(cc23)OCCO4)CC1 |  | 49.63
C=C(Br)CN1CCN(CCNC(=O)C2CCC2)CC1 | -27.84 | 
CCC(C)CS(=O)(=O)Nc1ccc(F)c(C(N)=O)c1 (stereo not drawn) | 12.83 | 
Oc1cc(C2CCCCN2Cc2cccs2)nc(-c2ccccn2)n1 (stereo not drawn) |  | 91.06
CCc1noc(CC)c1CNC(=O)Nc1cccc(C(=O)N(C)C)c1 |  | -1.441
CC(C)(C)OC(=O)CNC1CCOCC1 | -4.673 | 
CC(C)(C)NCC(=O)Nc1ccc(Cl)cn1 | -9.06 | 
COCCC1(CO)CCCN(CC(N)=O)C1 (stereo not drawn) | 0.1422 | 
CC(NS(=O)(=O)N(C)C)c1ccccc1 (stereo not drawn) | -35.13 | 
COc1cccc(CNCc2ccccn2)c1 | 10.94 | 
O=C(NC1CCCC1)c1cnccn1 | 54.91 | 

Structure (SMILES) | Percent Effect (50 µM) [%] | Percent Effect (10 µM) [%]
O=C(NCc1ccc2c(c1)OCO2)Nc1nccs1 | -9.702 | 
CS(=O)(=O)NCc1ccc(CN2CCCC2=O)cc1 | 69.78 | 
O=C(CSCC(=O)NC1CC1)Nc1ccccc1 | 16.41 | 
CCCNc1cc(-c2c[nH]nc2C2CCN(C(=O)C3CCC3)C2)ccn1 (stereo not drawn) |  | 94.14
CCc1nc(Nc2cccc(C(=O)NC)c2)c2c(n1)c(C)nn2CC |  | 63.37
NC(=O)CN1CCCN(C(=O)c2sccc2Br)CC1 | 2.336 | 
CC[C@H](C)[C@H](N)C(=O)NC | -8.555 | 
CCNc1ncc2c(n1)CN(c1ccc(C)c(C)c1)C2=O |  | 51.11
O=S(=O)(c1ccc2c(c1)OCCO2)N1CCc2ccccc2C1 |  | 3.262
CC(C)n1cccc1C(=O)NCCc1cncn1C | 7.567 | 
O=C(CC1CCCC1)N1C[C@H](OCc2ccncc2)[C@H]2OCCC[C@H]21.O=C(O)C(F)(F)F |  | -2.876
CNC(=O)NCc1cccnc1OC1CCCC1 | 56.84 | 
COc1ccc2[nH]cc(-c3ccnc(NC4CCCC4)n3)c2c1 |  | 56.3
c1cnn(CCCNCCCn2cccn2)c1 | 0.4357 | 
COCCC1(CN2CCCC(C(N)=O)C2)CCC1 (stereo not drawn) | -0.683 | 
CS(=O)(=O)NCC(=O)NCc1cnn2ccccc12 | -11.78 | 
C[C@@H]1CN(C2CCN(c3ccccc3F)CC2)C[C@]1(C)O |  | 12.36
Cc1cc(C(=O)NCc2ccc(CO)cc2)cc(C)n1 | 4.895 | 
Cc1c(C(=O)NC(C)C)nnn1Cc1ccccc1 | 17.24 | 
COCCNC(=O)c1cc2cc(C)ccc2n1C | 2.035 | 
CC(C)(C)Nc1nc(-c2cccnc2)c(-c2ccnc(NCCO)n2)s1 |  | 85.15
CC(O)CN1CCN(Cc2cccc(C(=O)N3CCCCC3)c2)CC1 (stereo not drawn) |  | 67.87
CC(C)(C)c1nccc(C2(c3ccccc3Cl)CCNCC2)n1 |  | 94.8
Cn1nc2c(cc1=O)CN(c1ncnc3ccsc13)CC2 |  | 82.27

Structure (SMILES) | Percent Effect (50 µM) [%] | Percent Effect (10 µM) [%]
NCCCc1nc(-c2ccncc2)cs1 | -3.15 | 
CCn1cc(CN(C)S(=O)(=O)c2cnn(C)c2)cn1 |  | 10.44
CNCC(=O)Nc1cc(Cl)ccc1OC | -3.261 | 
CC(C)CC(=O)N1CC[C@H]2N(C)CC[C@@]2(C(=O)Nc2cccnc2)CC1.O=C(O)C(F)(F)F.O=C(O)C(F)(F)F |  | 6.738
CCS(=O)(=O)Cc1nnnn1-c1ccccc1 |  | -0.7088
CCN1CCN(c2nnc(-c3ccccn3)s2)CC1 | 1.346 | 
CC(=O)Nc1ccc(CN2CCCOC(C)C2)cc1 (stereo not drawn) | 52.96 | 
Cc1cc(C)n(CC2CCCN2CCS(C)(=O)=O)n1 (stereo not drawn) |  | -2.075
c1cnc(-c2nn3c(CN4CCCCCC4)nnc3s2)cn1 |  | 65.52
CNC(=O)NC(=O)CCN1CCCCC1 | -8.963 | 
CCn1ccnc1C(C)N (stereo not drawn) | 1.366 | 
O=C(CN1CCN(C(=O)c2ccco2)CC1)NC1CC1 | 54.85 | 
CCc1nnc(Nc2cc(C)nc(C3CCN(c4ncccn4)C3)n2)s1 (stereo not drawn) |  | 8.527
O=C(c1ccc2c(c1)OCO2)N1CCCC(n2cccn2)C1 (stereo not drawn) |  | 8.443
Cc1cn(-c2ccc(C#N)cc2)nc1N | -9.418 | 
OC(CNC1CCSCC1)c1cccc(OCc2ccccc2)c1 (stereo not drawn) |  | 40.53
Cc1nnc2n1CCC(NC(=O)c1cnccn1)CC2 (stereo not drawn) | 2.489 | 
CC(=O)Nc1ccc(C(C)N)cc1 (stereo not drawn) | -11.91 | 
NCCCn1nc2ccccn2c1=O | 7.053 | 
C=C(C)C(C)(C)C(=O)N[C@@H]1COCC[C@H]1O | 16.24 | 
COc1ccc(OC)c(NC(=O)N2CC(C)(OC)C2)c1 | 3.541 | 
Cc1c(C(=O)N2CCC(C(O)c3ccc(Cl)cc3)CC2)cnn1C (stereo not drawn) |  | -2.382
NCCCNS(=O)(=O)c1ccc(Cl)cc1 | -0.1272 | 
CC(C)Nc1cc(-c2c[nH]nc2C2CCN(C(=O)C3CCC3)C2)ccn1 (stereo not drawn) |  | 95.4

Structure (SMILES) | Percent Effect (50 µM) [%] | Percent Effect (10 µM) [%]
Cc1cc(C(=O)N2CCN(c3nc4c(C(C)C)cccc4s3)CC2)on1 |  | 83.09
CN(C)c1cc(CNC(=O)c2ccncc2)ccn1 | -1.688 | 
CCn1cc(NC(=O)c2cc(C)nc(N3CCOCC3)n2)cn1 |  | 48.82
Cn1nc(C(=O)NC2CC2)cc1NC(=O)C1CC1 |  | -1.586
O=S(=O)(CCN1CCC(CO)CC1)c1ccccc1 | -26.81 | 
CCCn1ccnc1CNC(=O)CCC(=O)N(C)C | -10.54 | 
CCOc1ncccc1C(=O)N1CCCN(CC)CC1 | 8.353 | 
CCNC(=O)CN1CCN(Cc2cccnc2N)CC1 | 3.908 | 
CCOCCNc1nc(-c2ccncc2)nc2c1CCNCC2 |  | -6.442
CC(C)n1cc(S(=O)(=O)N2CCCCCC2)cn1 |  | 51.25
CCCS(=O)(=O)N1CCC(NC(=O)c2cc3ccccc3s2)CC1 |  | 4.884
CCC(CO)Nc1ncc(C(F)(F)F)cc1Cl (stereo not drawn) | -11.03 | 
Cc1cc(C)nc(NC(=O)c2ccncc2)c1 | 31.27 | 
CCS(=O)(=O)Nc1ccc(C(=O)NC2CC2)cc1 | -14.67 | 
COCc1ccccc1C(=O)N1CCCC(c2cc(C)[nH]n2)C1 (stereo not drawn) |  | -0.6285
Cc1cn2c(n1)C(CNCC1=Cc3ccccc3OC1)CCC2 (stereo not drawn) |  | -4.432
Cc1c[nH]nc1C1CCN(C(=O)C2CCCC2)C1 (stereo not drawn) |  | 6.331
CCO[C@@H]1COCC[C@H]1NC(=O)c1cncn1C | 0.586 | 
COc1ccc(-c2cc(CNc3ncnc4c3CCNCC4)no2)cc1 |  | 5.898
CNc1ncc2c(n1)CN(CCc1ccc(F)cc1)C2=O |  | -13.73
CC(C)Cn1cc(NC(=O)N2CCCC2)cn1 |  | -15.58
COc1ccc(CN(C)C(=O)CCNC(C)=O)cc1F | -5.409 | 
